The campaign covered roughly 5,500 compounds. About 2,000 (36%) were called active. Roughly 18% stayed inconclusive and do not appear here. Some of the results follow. A number with no mark means an inactive call. Cut-off read from the data, not from the text of the source: active = normalized growth mostly below about 0.91 (no sharp cut-off); inconclusive = no clear call, values can overlap the other calls; inactive = mostly above about 0.92.
Test: chemical genetic growth profiling, strain panel (AID 1159580);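 note: tested at 20 µM; growth read once vehicle control cultures reached saturation at 30 °C; 1 = growth at the plate median or of vehicle wells; lower values mean less growth of the strain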
Conditions: S. cerevisiae deletion strains, growth OD

Q: With O=c1cc(-c2ccccc2)oc2cccc(O)c12 as the molecule, how does the normalized growth (locus YAL021C, strain ccr4, hits give low values) read?
A: Its normalized growth is 0.95.

Q: And the normalized growth (locus YAL026C, strain drs2, hits give low values)?
A: The normalized growth was 0.93.

Q: And the normalized growth (locus YAL030W, strain snc1, hits give low values)?
A: The normalized growth was 0.972.

Q: And the normalized growth (locus YBL061C, strain skt5, hits give low values)?
A: The normalized growth was 0.938.

Q: What about the normalized growth (locus YBR009C, strain hhf1, hits give low values) of the same molecule?
A: Its normalized growth is 0.969.

Q: What about the normalized growth (locus YBR023C, strain chs3, hits give low values) of the same molecule?
A: Its normalized growth is 0.892 (active).

Q: And the normalized growth (locus YBR171W, strain sec66, hits give low values)?
A: Its normalized growth is 0.952.

Q: What about the normalized growth (locus YBR231C, strain swc5, hits give low values) of the same molecule?
A: The normalized growth was 0.943.

Q: What about the normalized growth (locus YBR279W, strain paf1, hits give low values) of the same molecule?
A: The normalized growth was 0.931 (active).

Q: What about the normalized growth (locus YCL011C, strain gbp2, hits give low values) of the same molecule?
A: The normalized growth was 0.967.

Q: And the normalized growth (locus YCL016C, strain dcc1, hits give low values)?
A: The normalized growth was 0.938.

Q: And the normalized growth (locus YCL061C, strain MRC1, hits give low values)?
A: The normalized growth was 0.969.

Q: And the normalized growth (locus YCL069W, strain vba3, hits give low values)?
A: Its normalized growth is 0.959.

Q: And the normalized growth (locus YCR088W, strain abp1, hits give low values)?
A: The normalized growth was 0.972.

Q: What about the normalized growth (locus YDL005C, strain med2, hits give low values) of the same molecule?
A: Its normalized growth is 0.994.

Q: And the normalized growth (locus YDL040C, strain nat1, hits give low values)?
A: Its normalized growth is 0.961.

Q: What about the normalized growth (locus YDR001C, strain nth1, hits give low values) of the same molecule?
A: The normalized growth was 0.961.

Q: What about the normalized growth (locus YDR069C, strain doa4, hits give low values) of the same molecule?
A: The normalized growth was 0.985.

Q: And the normalized growth (locus YDR137W, strain rgp1, hits give low values)?
A: Its normalized growth is 0.716 (active).

Q: And the normalized growth (locus YDR159W, strain sac3, hits give low values)?
A: The normalized growth was 1.03.

Q: What about the normalized growth (locus YDR195W, strain ref2) of the same molecule?
A: Its normalized growth is 1.37 [resistant] (active).

Q: What about the normalized growth (locus YDR297W, strain sur2, hits give low values) of the same molecule?
A: Its normalized growth is 0.977.

Q: What about the normalized growth (locus YDR334W, strain swr1, hits give low values) of the same molecule?
A: The normalized growth was 0.964.

Q: What about the normalized growth (locus YDR335W, strain msn5, hits give low values) of the same molecule?
A: Its normalized growth is 0.968.

Q: What about the normalized growth (locus YDR392W, strain spt3, hits give low values) of the same molecule?
A: Its normalized growth is 0.605 (active).

Q: What about the normalized growth (locus YEL003W, strain gim4, hits give low values) of the same molecule?
A: Its normalized growth is 0.981.

Q: And the normalized growth (locus YEL037C, strain rad23, hits give low values)?
A: Its normalized growth is 0.959.

Q: And the normalized growth (locus YEL061C, strain CIN8 (second series), hits give low values)?
A: Its normalized growth is 0.963.

Q: And the normalized growth (locus YER015W, strain faa2, hits give low values)?
A: Its normalized growth is 0.969.

Q: And the normalized growth (locus YER016W, strain bim1, hits give low values)?
A: The normalized growth was 0.974.

Q: What about the normalized growth (locus YER111C, strain swi4, hits give low values) of the same molecule?
A: Its normalized growth is 0.985.

Q: What about the normalized growth (locus YER155C, strain BEM2 (second series), hits give low values) of the same molecule?
A: The normalized growth was 0.506 (active).

Q: And the normalized growth (locus YFR010W, strain ubp6, hits give low values)?
A: Its normalized growth is 0.959.

Q: And the normalized growth (locus YGL167C, strain pmr1, hits give low values)?
A: The normalized growth was 0.969.

Q: And the normalized growth (locus YGL173C, strain kem1, hits give low values)?
A: The normalized growth was 0.946.

Q: What about the normalized growth (locus YGL227W, strain vid30, hits give low values) of the same molecule?
A: The normalized growth was 0.977.

Q: And the normalized growth (locus YGL240W, strain doc1, hits give low values)?
A: Its normalized growth is 0.924.

Q: What about the normalized growth (locus YGL253W, strain hxk2, hits give low values) of the same molecule?
A: Its normalized growth is 0.859 (active).

Q: And the normalized growth (locus YHR013C, strain ard1, hits give low values)?
A: The normalized growth was 0.897.

Q: And the normalized growth (locus YHR027C, strain rpn1, hits give low values)?
A: The normalized growth was 0.98.

Q: What about the normalized growth (locus YHR030C, strain SLT2, hits give low values) of the same molecule?
A: The normalized growth was 1.02.

Q: What about the normalized growth (locus YHR079C, strain IRE1, hits give low values) of the same molecule?
A: The normalized growth was 0.992.

Q: And the normalized growth (locus YHR142W, strain chs7, hits give low values)?
A: The normalized growth was 0.765 (active).

Q: And the normalized growth (locus YJL092W, strain hpr5, hits give low values)?
A: The normalized growth was 0.975.

Q: And the normalized growth (locus YJL095W, strain BCK1 (second series), hits give low values)?
A: The normalized growth was 0.971.

Q: And the normalized growth (locus YJL095W, strain BCK1, hits give low values)?
A: Its normalized growth is 0.995.

Q: What about the normalized growth (locus YJL115W, strain asf1, hits give low values) of the same molecule?
A: The normalized growth was 0.979.

Q: What about the normalized growth (locus YJL129C, strain trk1, hits give low values) of the same molecule?
A: The normalized growth was 0.912.

Q: What about the normalized growth (locus YJL154C, strain vps35, hits give low values) of the same molecule?
A: Its normalized growth is 0.981.

Q: What about the normalized growth (locus YJL164C, strain tpk1, hits give low values) of the same molecule?
A: Its normalized growth is 0.902 (active).

Q: What about the normalized growth (locus YJL166W, strain qcr8, hits give low values) of the same molecule?
A: Its normalized growth is 0.908.

Q: What about the normalized growth (locus YJL187C, strain SWE1, hits give low values) of the same molecule?
A: The normalized growth was 0.966.

Q: And the normalized growth (locus YJR066W, strain TOR1, hits give low values)?
A: The normalized growth was 0.923.

Q: And the normalized growth (locus YKL160W, strain elf1, hits give low values)?
A: Its normalized growth is 0.872 (active).

Q: And the normalized growth (locus YKR026C, strain gcn3, hits give low values)?
A: The normalized growth was 0.969.

Q: And the normalized growth (locus YKR091W, strain srl3, hits give low values)?
A: Its normalized growth is 0.985.

Q: What about the normalized growth (locus YLL001W, strain dnm1, hits give low values) of the same molecule?
A: The normalized growth was 0.939.

Q: And the normalized growth (locus YLL026W, hits give low values)?
A: The normalized growth was 0.972.

Q: What about the normalized growth (locus YLL041C, strain sdh2, hits give low values) of the same molecule?
A: Its normalized growth is 0.97.

Q: What about the normalized growth (locus YLR027C, strain aat2, hits give low values) of the same molecule?
A: Its normalized growth is 0.934.

Q: What about the normalized growth (locus YLR113W, strain HOG1, hits give low values) of the same molecule?
A: Its normalized growth is 1.03.

Q: What about the normalized growth (locus YLR221C, strain rsa3, hits give low values) of the same molecule?
A: The normalized growth was 0.883 (active).

Q: What about the normalized growth (locus YLR258W, strain gsy2, hits give low values) of the same molecule?
A: Its normalized growth is 0.961.

Q: What about the normalized growth (locus YLR262C, strain YPT6 (second series), hits give low values) of the same molecule?
A: Its normalized growth is 0.78 (active).

Q: What about the normalized growth (locus YLR320W, strain mms22, hits give low values) of the same molecule?
A: The normalized growth was 0.774 (active).

Q: What about the normalized growth (locus YLR342W, strain FKS1, hits give low values) of the same molecule?
A: Its normalized growth is 0.984.

Q: What about the normalized growth (locus YLR357W, strain rsc2, hits give low values) of the same molecule?
A: Its normalized growth is 1.01.

Q: And the normalized growth (locus YLR370C, strain arc18, hits give low values)?
A: Its normalized growth is 0.964.

Q: What about the normalized growth (locus YLR384C, strain iki3, hits give low values) of the same molecule?
A: Its normalized growth is 0.976.

Q: And the normalized growth (locus YML120C, strain ndi1, hits give low values)?
A: Its normalized growth is 0.917.

Q: And the normalized growth (locus YMR058W, strain fet3, hits give low values)?
A: The normalized growth was 0.888 (active).

Q: And the normalized growth (locus YMR125W, strain sto1, hits give low values)?
A: The normalized growth was 1.

Q: And the normalized growth (locus YMR129W, hits give low values)?
A: The normalized growth was 0.979.

Q: And the normalized growth (locus YMR205C, strain PFK2, hits give low values)?
A: The normalized growth was 0.972.

Q: What about the normalized growth (locus YMR231W, strain pep5, hits give low values) of the same molecule?
A: Its normalized growth is 0.986.

Q: And the normalized growth (locus YNL071W, strain lat1, hits give low values)?
A: The normalized growth was 0.62 (active).

Q: What about the normalized growth (locus YNL183C, strain NPR1, hits give low values) of the same molecule?
A: Its normalized growth is 0.943.

Q: And the normalized growth (locus YNL209W, strain ssb2, hits give low values)?
A: Its normalized growth is 0.978.

Q: What about the normalized growth (locus YNL248C, strain rpa49, hits give low values) of the same molecule?
A: The normalized growth was 0.755 (active).

Q: What about the normalized growth (locus YNL322C, strain KRE1 (second series), hits give low values) of the same molecule?
A: Its normalized growth is 0.996.

Q: And the normalized growth (locus YNR049C, strain mso1, hits give low values)?
A: Its normalized growth is 0.965.

Q: What about the normalized growth (locus YOR001W, strain rrp6, hits give low values) of the same molecule?
A: The normalized growth was 0.911.

Q: What about the normalized growth (locus YOR070C, strain gyp1, hits give low values) of the same molecule?
A: The normalized growth was 0.937.

Q: And the normalized growth (locus YOR080W, strain dia2, hits give low values)?
A: Its normalized growth is 0.982.

Q: What about the normalized growth (locus YOR083W, strain WHI5, hits give low values) of the same molecule?
A: The normalized growth was 0.886 (active).

Q: And the normalized growth (locus YOR106W, strain vam3, hits give low values)?
A: The normalized growth was 0.923.

Q: And the normalized growth (locus YOR231W, strain MKK1, hits give low values)?
A: Its normalized growth is 1.01.

Q: And the normalized growth (locus YOR265W, strain rbl2, hits give low values)?
A: The normalized growth was 0.954.

Q: What about the normalized growth (locus YOR270C, strain vph1, hits give low values) of the same molecule?
A: Its normalized growth is 0.66 (active).

Q: And the normalized growth (locus YOR290C, strain snf2, hits give low values)?
A: Its normalized growth is 0.873.

Q: What about the normalized growth (locus YPL051W, strain arl3, hits give low values) of the same molecule?
A: The normalized growth was 0.853 (active).

Q: What about the normalized growth (locus YPL078C, strain atp4, hits give low values) of the same molecule?
A: The normalized growth was 0.807 (active).

Q: What about the normalized growth (locus YPL106C, strain sse1, hits give low values) of the same molecule?
A: Its normalized growth is 0.973.

Q: What about the normalized growth (locus YPL240C, strain hsp82, hits give low values) of the same molecule?
A: The normalized growth was 0.974.

Q: What about the normalized growth (locus YPL256C, strain CLN2, hits give low values) of the same molecule?
A: Its normalized growth is 1.05.
